Bioassay records from PubChem BioAssay.
TTR transcr act – TTR transcription activators in neuroblastoma reporter cells, primary screen, cell-based, luminescence, SH-SY5Y, TTR promoter Gaussia luciferase. 100% = recombinant luciferase protein wells. activation, % at 16.7 µM. 92,000 tested, 1.3% active. AID 1117267, 2014;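 active means activation above the mean of all tested compounds plus 3 SD, cut at about 9.5% in these data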;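 further: cells exposed to compounds for one day before reading; 0% = median of all test compound wells on the plate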
TTR inh HuH7 – TTR promoter reporter inhibitors in hepatoma cells, counter-screen for TTR transcription activator project, cell-based, luminescence, HuH7 hepatoma; inhibition, % at 16.7 µM; HuH7 TTR promoter-Gaussia luciferase reporter; AID 1117279, 2014; shares compounds with TTR transcr act; 1,100 tested, 4% active;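 active means average inhibition above the solvent-only control wells' mean plus 3 SD, cut at about 15% in these data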;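 further: 0% = cells with DMSO only and 100% = cells with inhibitor control FD; inhibitors lower well luminescence so higher value means more inhibition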
TTR up confirm – TTR transcription activators, retest, confirmation, cell-based, luminescence, SH-SY5Y, triplicate | SHSY5Y TTR promoter Gaussia luciferase; 100% = purified Lucia enzyme wells, no cells | AID 1117280, 2014 | activation, % at 16.7 µM | 1,100 tested, under 10 active | shares compounds with TTR transcr act;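 active means mean activation above a set limit taken from the earlier primary screen, cut at about 11% in these data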;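 further: 0% = DMSO-treated cells and 100% = recombinant Lucia luciferase without cells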
* hit, by the source's call. Only a selection was taken, and hits are over-represented in it overall.

SMILES | TTR transcr act | others
CCOc1cccc(CNc2ccc(O)cc2)c1OCc1ccc(Cl)cc1Cl | -5
CSc1ccccc1C(=O)Nc1nccs1 | -1
CC(Oc1cccc2cccnc12)C(=O)N/N=C/c1ccc2c(c1)OCO2 (stereo not given) | 13* | TTR inh HuH7=-8;TTR up confirm=-1
NC(=O)c1oc2ccccc2c1NC(=O)c1nc2ccccc2s1 | -1
O=C(Nc1ccc2c(c1)OCO2)OC1CC2CC1[C@H]1CCCCN1[C@H]2Cc1ccccc1 (stereo not given in full) | 0
Oc1ccc(-c2nn[nH]n2)c2cccnc12 | 0
O=C1c2ccccc2NC(c2ccccc2)N1CCCN1CCOCC1 (stereo not given) | -1
CCOC(=O)C1CCN(C(=O)C(C)(C)NC(=O)Nc2ccc(C(F)(F)F)cc2Cl)CC1 | 2
CCC(c1nnnn1-c1c(C)cccc1C)N1CCN(c2ccccn2)CC1 (stereo not given) | -2
Cn1nc(C(F)(F)F)c(-c2cccc(C(F)(F)F)c2)c1NC(=O)CSCC(=O)O | -1
COc1cccc(NC(=S)N(C)C2CCN(C)CC2)c1 | 3
COc1c(C)cc(C(=O)C2CCCN(C(=O)c3cc(C4CC4)[nH]n3)C2)cc1C (stereo not given) | 0
Cn1c(SCC(=O)Nc2cccnc2Cl)nc2ccccc21 | 1
O=C(NCc1ccc(OC(F)(F)F)cc1)c1cc(-c2ccccc2)nn1CC1CC(c2cccnc2)=NO1 (stereo not given) | 0
COCOc1cccc(CN2CCC2(C)C(=O)Nc2cc(OC)ccc2OC)c1 (stereo not given) | -1
CC(=O)c1c(O)cc(C(C)C)n(-c2ccccc2)c1=O | -1
Cc1ccc(S[C@@H](CCN2CC[C@H](C(C)(C)C)CCC2=O)c2ccccc2)cc1 | -6
O=C(/C=C/c1ccc(S(=O)(=O)N2CCOCC2)cc1)NC(=S)Nc1ccc(Cl)cc1Cl | -1
COc1ccccc1CNC(=O)c1cc(-c2ccccc2C)nn1CC1CC(c2cccnc2)=NO1 (stereo not given) | -3
O=C(OCC#CCSc1nnc(-c2cccs2)o1)c1ccc(F)cc1 | 0
Cc1ccc(N2C(=O)[C@@H]3C(C(=O)CN4C(=O)c5ccccc5C4=O)=NN[C@@H]3C2=O)c(C)c1 | 1
CCS(=O)(=O)Nc1ccc(-c2nnc(SCC(=O)OC)o2)cc1 | 10* | TTR inh HuH7=-7;TTR up confirm=0
O=C(CSc1nc2ccc(Nc3nc(N4CCOCC4)nc(N4CCOCC4)n3)cc2s1)Nc1ccccc1 | -2
O=C(OCc1ccccc1)c1cn(-c2ccccc2)nc1-c1ccncc1 | 18* | TTR inh HuH7=-10;TTR up confirm=-1
N[C@H](C(=O)Nc1ccc(Cl)cc1C(=O)c1ccc[nH]1)c1ccccc1 | -1
SMILES | TTR transcr act | others
CCCCCNC(=O)C(C)Sc1ccc(Cl)cc1 (stereo not given) | 2
Cc1ccc(C(=O)OCC(=O)NCc2ccc(F)cc2)o1 | 5
CC(=O)Nc1cccc(CNCc2cccc(NC(C)=O)c2)c1 | -1
O=C(CSc1nnc(-c2ccccc2)o1)NCC1CCCCC1 | 12* | TTR inh HuH7=-6;TTR up confirm=-1
CCC[C@H]1[C@@H](OC(=O)NCc2ccc(Cl)cc2)CC[C@@]23CCCN2C(=O)CCC[C@@H]13 | 1
CC(=O)c1ccc(NC(=O)NC2CCCCN(Cc3ccc(Cl)cc3)C2=O)cc1 (stereo not given) | -2
C[C@H]1[C@@H](N(C)Cc2ccccc2)CC[C@@]23CCCN2C(=O)CCC[C@@H]13 | 0
CC(C)C1C(=O)N(Cc2cn(CCC3OCCCO3)nn2)CCS(=O)(=O)N1Cc1ccc(-c2ccc(Cl)c(Cl)c2)cc1 (stereo not given) | -1
CSc1ccc(NC(=O)NCc2ccccc2)cc1 | 4
CC1(C(=O)Nc2ccc3c(c2)OCO3)Cc2c(-c3cccc(C(N)=O)c3)ccnc2O1 (stereo not given) | -1
CCc1ccc([C@H]2[C@@H]3C(=O)C[C@@H]4C(=O)NC(=O)[C@@H]4[C@@H]3CN2S(=O)(=O)c2ccc(C)cc2)cc1 | -2
Cc1cc(NC(=O)c2cccc(F)c2)no1 | 8
CC(Oc1cccc2cccnc12)C(=O)N/N=C/c1ccccc1 (stereo not given) | -2
CC1CCN(C(=O)c2cc(S(=O)(=O)N3CCCCC3)c[nH]2)CC1 | 2
COc1cccc(NC(=O)COC(=O)c2c(F)cccc2Cl)c1 | -1
CN(CCc1ccccc1)C(=O)c1cccc(NC(=O)Cc2cccc(NC(=O)C3CCN(C(=O)c4ccccc4)CC3)c2)c1 | 9.9* | TTR inh HuH7=-6;TTR up confirm=0
COc1ncnc2c1ncn2CCCN(C)Cc1ccco1 | -1
CCOc1ccc(CCNC(=O)c2c(C)nn(-c3ccccc3)c2Cl)cc1OCC | 12* | TTR inh HuH7=-16;TTR up confirm=0
CN(Cc1ccccc1)C(=O)c1[nH]cnc1C(=O)NCC(=O)OCc1ccccc1 | 0
CNC(=O)N(O)C1N(C)C(=O)N(Cc2ccccc2)C1(C)C (stereo not given) | 1
CCCn1ccnc1SCC(=O)Nc1c(C)n(C)n(-c2ccccc2)c1=O | -1
CCCCNC(=O)NS(=O)(=O)c1cnccc1Sc1ccc(Cl)cc1 | 16* | TTR inh HuH7=-17;TTR up confirm=0
CC(NC(=O)c1ccco1)C(=O)OCc1cccc(C(F)(F)F)c1 (stereo not given) | 11* | TTR inh HuH7=-10;TTR up confirm=1
CCOC(=O)C1C(=O)CC(C)(O)C(C(=O)OCC)C1c1ccc(SC)cc1 (stereo not given) | -2
Cc1ccc(Nc2ccc([N+](=O)[O-])cn2)cc1Cl | 1
SMILES | TTR transcr act | others
O=C(O)CSC(=S)N1CCCC1 | 10* | TTR inh HuH7=-5;TTR up confirm=0
Cc1ccc(Nc2cc(=O)[nH]c(=O)[nH]2)cc1Cl | 9.7* | TTR inh HuH7=-3;TTR up confirm=-1
O=S(=O)(/N=C(/Nc1ccc(F)c(F)c1F)c1ccccc1)c1ccccc1 | -1
O=C(COC(=O)c1cccnc1Cl)Nc1cccc(S(=O)(=O)N2CCOCC2)c1 | -1
Cc1ccccc1-n1c(SCC(=O)Nc2ccccc2)nc2nc3c(cc2c1=O)CCCC3 | 13* | TTR inh HuH7=-15;TTR up confirm=-1
Cc1ccccc1CN1CCCCC(NC(=O)Nc2cccc(F)c2)C1=O (stereo not given) | 0
CC(C)(C)CC(=O)NCc1ccc(F)cc1 | 15* | TTR inh HuH7=-15;TTR up confirm=-1
CC(=O)N1c2ccc(S(=O)(=O)N3CCCC(C(=O)NCc4ccccc4)C3)cc2CC1C (stereo not given) | -4
CCOC(=O)[C@@H](C)N1[C@@H](C)[C@H](c2ccccc2)Oc2ccc(Cl)cc2S1(=O)=O | 1
COc1ccc(CNC(=O)CN(Cc2ccc(Cl)cc2)S(=O)(=O)c2ccccc2)cc1 | 1
O=C(CSc1nnc(-c2cccc(F)c2)o1)NC1CCCC1 | -1
Cc1ccc(NC(=S)N(C)N)cc1Cl | 1
O=C(O)C1(C(=O)O)CCCC1 | 2
Cc1nc(-c2ccc(C#N)cc2)cs1 | 1
CCOC(=O)/C=C/C(=O)Nc1ccc(S(=O)(=O)Nc2cc(OC)nc(OC)n2)cc1 | 0
CCCCNC(=O)C[C@H]1C[C@@]2(C(=O)OC)C(=C[C@H](C(C)C)O[C@@H]2C2CC2)N(Cc2cccc3ccccc23)C1=O | -1
O=C(/C(C=Nc1ccc(Br)cc1)=C(/O)c1ccco1)C(F)(F)F | -5
